For the test, the target named is CLIC1_O00299_191_LHIVQVVCKK (UniProt O00299). Nature of the test: probe-labelled cysteine peptide fold change vs DMSO (competition) (log2 fold change); higher = less target engagement (more negative = stronger competition). Particulars: THP-1, incubation time: 4 h.

About 21,000 targets were measured; listed, in parts, are those with the largest changes and a random draw of the rest.
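Further: competitive chemoproteomic profiling in live THP-1 cells with an iodoacetamide desthiobiotin (IA-DTB) probe, comparing probe-labelled peptide intensities in compound-treated cells against DMSO-treated controls.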

On to `CC1Cc2ccccc2N1C(=O)C1CCCN(C(=O)CCl)C1` (mixture of isomers) [TRIM25 ligand 11 (diastereomer mixture)], for which the “probe-labelled cysteine peptide fold change” value was -0.428 (10 µM) and -0.575 (50 µM).

These data come from the supplement of paper PMC12067093, “Discovery and optimisation of a covalent ligand for TRIM25 and its application to targeted protein ubiquitination” (Chemical Science, 2025).
